Screening data: PubChem BioAssay, National Center for Advancing Translational Sciences (NCATS)
Pf growth 48h = P. falciparum growth inhibition at 48 hours (one generation); P. falciparum luciferase growth in erythrocytes, 48 h; Potency, µM (top dose mostly 28.7 µM), actives largely listed as inhibitors; hit rate 5.9% among 310,000; AID 504832
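Luciferase-expressing P. falciparum in infected erythrocytes (2% hematocrit, 0.1% parasitemia final) in RPMI 1640/0.5% Albumax were exposed to compound for 48 hours at 37 C, 5% CO2; growth read as luminescence.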
CHX counter = counter-screen hit for Shiga toxin inhibitors, cycloheximide. cell reporter, cycloheximide protein synthesis inhibition counterscreen. max response, %. hit rate 12% among 300,000. AID 2314; in the data active = max response mostly above about 13%, no sharp cut-off; inactive = mostly below about 14%; note: read at 38.3 µM for the half of the compounds with a filed dose
HCV inh = blocks hepatitis C virus; AID 651820; Potency, µM (titrated, usually from 41.8 µM), usual class: inhibitors; hit rate 3.4% among 340,000; Huh7.5.1 HCVcc-Cre infection, luciferase reporter, 44 h
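Infectious HCVcc-Cre (~0.5 moi) was added to cells just after compound, with cells seeded 4 h earlier at 1,000 per well. Luciferase activity after 44 h culture reported infection; substrate was incubated 15 min at room temperature before reading.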
Pf growth 96h = P. falciparum growth inhibition at 96 hours | P. falciparum luciferase reporter growth, 96 h | Potency, µM (top dose mostly 28.7 µM), usual class: inhibitors | hit rate 6.9% among 320,000 | AID 504834
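Cell-based qHTS: luciferase-tagged P. falciparum in erythrocytes (2% hematocrit, 0.05% parasitemia final) incubated with compounds for 96 hours, 37 C, 5% CO2; luciferase detection reagent then added and luminescence measured.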
Shiga toxin inh = inhibitors of Shiga toxin in Vero cells | Vero cells, Shiga toxin protein synthesis inhibition reporter | inhibition, % at 38.7 µM | hit rate 9.2% among 290,000 | AID 2315; in the data active = inhibition mostly above about 28%, no sharp cut-off; inactive = mostly below about 43%
HCMV inh = human cytomegalovirus inhibition; HFF cells, HCMV-luciferase reporter, 72 h; active compounds read low; activity change, negative = inhibition, % at 57.5 µM; hit rate 4.5% among 410,000; AID 1259415; in the data active = activity change below about -60%; inconclusive = no clear call, values can overlap the other calls; inactive = above about -39%
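HFF cells seeded 16 h at 37C, treated with compounds, infected with luciferase-reporter HCMV at MOI 1 PFU/cell; luciferase read at 72 h post infection, normalized to buffer-only and Salinomycin controls.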
Numbers stand for hits; [ ] = dose if it differs, or a comment. A selection: hits, their analogues and other compounds. The true share with any hit is near 21%. Unless noted, calls come from the whole dose curve; as a rule, active = well fitted inhibition curve with a large enough effect; inconclusive = small, poorly fitted or top-dose-only effect, or another doubt; inactive = no such curve, though single readings can be large or run the other way.

What do the screens show for `N#C/C(=C\c1ccc(N2CCOCC2)o1)C(=O)Nc1ccc(O)cc1`?
Pf growth 48h: inconclusive; CHX counter: 31.3; HCV inh: inconclusive; Pf growth 96h: inactive; Shiga toxin inh: 67.6; HCMV inh: inactive

What do the screens show for `CCOc1ccc(C(=O)Nc2nnc(S(=O)(=O)N(CC)c3ccccc3C)s2)cc1`?
HCMV inh: inactive

How did CCOc1ccc(NC(=O)Nc2cccc(C)n2)cc1 do in these assays?
Pf growth 48h: inactive; CHX counter: 27.6; HCV inh: inactive; Pf growth 96h: inconclusive; Shiga toxin inh: 72.0; HCMV inh: inactive

Results for O=C(CN1C(=O)NC2(CCCC2)C1=O)N1CCN(S(=O)(=O)c2ccc(Cl)c(C(F)(F)F)c2)CC1 ?
Pf growth 48h: inactive; HCV inh: inactive; Pf growth 96h: inactive; HCMV inh: inactive

What do the screens show for `CNC(=O)/C(=N\O)c1ccccc1`?
Pf growth 48h: inactive; CHX counter: inactive; Pf growth 96h: 9.28µM; Shiga toxin inh: 45.1

What do the screens show for `O=C(Nc1cc(S(=O)(=O)N2CCOCC2)ccc1N1CCOCC1)c1ccc(S(=O)(=O)N2CCCCC2)cc1`?
Pf growth 48h: 12µM; CHX counter: inactive; HCV inh: inactive; Pf growth 96h: inconclusive; Shiga toxin inh: inactive; HCMV inh: inactive

Results for Cc1cc(Br)cc(Cl)c1OCC(=O)N1CCN(C(=O)c2ccco2)CC1 ?
Pf growth 48h: inactive; HCV inh: inactive; Pf growth 96h: inconclusive; HCMV inh: inactive

How did COc1ccc(NC(=S)N(CCCN2CCCCC2)Cc2cccs2)cc1 do in these assays?
Pf growth 48h: inconclusive; CHX counter: inactive; HCV inh: inactive; Pf growth 96h: 11.7µM; Shiga toxin inh: inactive; HCMV inh: inconclusive

Results for Cc1ccc(CNC(=O)c2ccc(N3CCc4ccccc43)c([N+](=O)[O-])c2)cc1 ?
Pf growth 48h: inactive; CHX counter: inactive; HCV inh: 6.3µM; Pf growth 96h: inconclusive; Shiga toxin inh: inactive; HCMV inh: inconclusive

What do the screens show for `CCC(=NCCc1c(C)[nH]c2ccc(C)cc12)C1=C(O)CC(c2ccccc2)CC1=O` (centres undefined)?
Pf growth 48h: inconclusive; CHX counter: inactive; HCV inh: inconclusive; Pf growth 96h: inconclusive; Shiga toxin inh: inactive; HCMV inh: -77

What do the screens show for `Fc1ccccc1/C=N/n1c(COc2ccccc2)n[nH]c1=S`?
CHX counter: inactive; HCV inh: inactive; Pf growth 96h: inactive; Shiga toxin inh: inactive; HCMV inh: inactive

How did CCOC(=O)c1cnc(N)nc1C(F)(F)F do in these assays?
Pf growth 48h: inactive; CHX counter: inactive; HCV inh: inactive; Pf growth 96h: inactive; Shiga toxin inh: inactive; HCMV inh: inactive

Results for CC(=O)CC(=O)O[C@@H]1C=C[C@H](NC(=O)OC(C)(C)C)C1 ?
HCMV inh: inactive

How did CC(=O)OC1C(O)C(C)OC(OC2C(OC(=O)C3CCC4C(C3)OC3(CC(OC(=O)/C=C/c5ccccc5)C(C)CO3)C43CO3)OC(C)C(O)C2OC(C)=O)C1O (centres undefined) do in these assays?
HCV inh: inconclusive; HCMV inh: -98

Results for COc1ccc(/C=N/OCC(=O)Nc2nc3ccccc3s2)cc1OC ?
Pf growth 48h: inactive; CHX counter: 20; HCV inh: inactive; Pf growth 96h: inactive; Shiga toxin inh: inactive; HCMV inh: inactive

How did Cc1ccc(Cl)cc1N1CCN(C(=O)C2(S(=O)(=O)c3ccc(Cl)cc3)CC2)CC1 do in these assays?
Pf growth 48h: inconclusive; CHX counter: inactive; HCV inh: 14µM; Pf growth 96h: inactive; Shiga toxin inh: inactive; HCMV inh: inactive

What do the screens show for `O=C(CSc1ccc(Br)cc1)Nc1cccc(S(=O)(=O)N2CCOCC2)c1`?
Pf growth 48h: inconclusive; HCV inh: inconclusive; Pf growth 96h: inactive; HCMV inh: inactive

Results for COc1ccc(-c2nnc(-c3ccc(N(C)C)cc3)o2)cc1 ?
Pf growth 48h: inactive; CHX counter: inactive; HCV inh: inactive; Shiga toxin inh: inactive; HCMV inh: inactive

What do the screens show for `CC(C)(C)c1ccc(-c2nc(C#N)c(NCc3cccnc3)o2)cc1`?
CHX counter: 32.4; HCV inh: inactive; Pf growth 96h: inconclusive; Shiga toxin inh: inactive; HCMV inh: inactive

Results for O=C(CCSCc1ccc(Cl)cc1)NCCc1ccccc1 ?
Pf growth 48h: inactive; CHX counter: inactive; HCV inh: inactive; Pf growth 96h: inactive; Shiga toxin inh: inactive; HCMV inh: inactive

How did CCCCCN1C=CC(=C2C(=O)c3ccccc3C2=O)C=C1 do in these assays?
Pf growth 48h: inactive; CHX counter: inactive; HCV inh: inactive; Pf growth 96h: inactive; Shiga toxin inh: inactive; HCMV inh: -90.4

Results for O=C(Cn1c(=O)n(CCC(=O)N2CCCCC2)c(=O)c2sccc21)NCc1ccccc1 ?
Pf growth 48h: inactive; CHX counter: inactive; HCV inh: inactive; Pf growth 96h: inactive; Shiga toxin inh: inactive; HCMV inh: inactive

How did COc1ccc(-n2nc(C(=O)NCC(=O)Nc3cc(OC)ccc3OC)c3ccccc3c2=O)cc1 do in these assays?
Pf growth 48h: 3.29µM; CHX counter: inactive; HCV inh: inconclusive; Pf growth 96h: inconclusive; Shiga toxin inh: inactive; HCMV inh: inactive

Results for Cc1cccc(NC(=O)C2CCCN(S(=O)(=O)c3c(C)nn(C)c3C)C2)c1 (centres undefined) ?
HCV inh: inactive; HCMV inh: inactive

Results for O=C(CSCc1ccccc1)NCCc1ccc(F)cc1 ?
Pf growth 48h: inconclusive; CHX counter: 17; HCV inh: inactive; Pf growth 96h: inactive; Shiga toxin inh: inactive; HCMV inh: inactive

How did COc1ccc(CNC(=O)Nc2cccc(C)c2)cc1 do in these assays?
Pf growth 48h: inactive; CHX counter: 21.9; HCV inh: inactive; Pf growth 96h: inactive; Shiga toxin inh: inactive; HCMV inh: inactive

Results for CC1=C(C(=O)Nc2ccc(F)cc2)C(c2ccc(N(C)C)cc2)NC(=O)N1 (centres undefined) ?
HCMV inh: inactive

What do the screens show for `CC(=O)c1cccc(NC(=O)N2CCc3ccccc3C2)c1`?
Pf growth 48h: inactive; CHX counter: 25; HCV inh: inactive; Pf growth 96h: inactive; Shiga toxin inh: 100; HCMV inh: inactive

How did O=[N+]([O-])c1ccccc1-c1ccc(/C=N/n2cnnc2)o1 do in these assays?
Pf growth 48h: inactive; CHX counter: inactive; Pf growth 96h: inactive; Shiga toxin inh: inactive; HCMV inh: inactive

Results for Oc1ccc(Br)cc1-c1ccnn1-c1ccccc1 ?
Pf growth 48h: inconclusive; CHX counter: inactive; HCV inh: inconclusive; Pf growth 96h: inconclusive; Shiga toxin inh: inactive; HCMV inh: inactive

What do the screens show for `N#CC(c1ccccc1O)N1N=C(c2ccccc2)CC1c1ccccc1` (centres undefined)?
Pf growth 48h: inactive; CHX counter: 62.8; HCV inh: inconclusive; Pf growth 96h: inactive; Shiga toxin inh: 96.6; HCMV inh: -60.7

How did CCCCN(C)CCNC(=O)c1cc(=O)[nH]c2ccc(S(=O)(=O)N3CCCCCC3)cc12 do in these assays?
HCMV inh: inactive
